# Hits are enriched below; roughly 3.3% of the tested compounds scored in any of these assays.
# FXN GAA850 act: frataxin GAA850 promoter activation. activation, % at 6 µM. actives 0.56% (n = 360,000). HEK293 lucGAA850 FXN promoter luciferase reporter, 24 h; percent of 10 µM SAHA response;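 active means activation above the average of all compounds screened plus 3 SD, cutoff fixed separately per campaign, cut at about 7.5% in these data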
# Wnt act: activators of Wnt/beta-catenin signaling; Wnt/beta-catenin reporter cell assay, activator, plate reader; activation, % at 9.35 µM; actives 1.2% (n = 300,000); in the data active means activation above about 30%, passing the limit was not always enough; inconclusive means no clear call, values can overlap the other calls
# esBAF inh: SWI/SNF esBAF complex inhibition. mouse ES cells, Bmi1-luciferase knock-in reporter, 24 h; 100% = twice the neutral-well signal. reporter increase, % at 12.5 µM. actives 2% (n = 350,000); in the data active means activation above about 40%; inconclusive means no clear call, values can overlap the other calls;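 further: a rise in the Bmi1 reporter signal indicates esBAF inhibition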
# MITF TRPM1 HTS: activators of MITF-driven TRPM1 promoter activity in SK-MEL-5 cells | SK-MEL-5 TRPM1-promoter luciferase, 24 h; % of positive control, neutral wells = 0 | actives 0.75% (n = 300,000) | activation, % at 12.5 µM;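 active means mean activation of at least 80% with every replicate also reaching 80%; inconclusive means mean reaches 80% but some replicate falls short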
# C2C12 statin: suppressors of simvastatin-induced myotoxicity in C2C12 myotubes | ATP luminescence, 48 h; scaled: DMSO 0, geranylgeraniol control 100 | rescue of ATP level, % at 7.49 µM | actives 0.78% (n = 330,000) | AID 602340;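 active means mean ATP rescue above about 67%, or every replicate alone reaching that limit, limit read from the data, passing the limit was not always enough; inconclusive means no clear call, values can overlap the other calls; inactive means mean under the limit and some replicate under it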;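 further: myotubes were challenged with 10 µM simvastatin during compound exposure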
# A number is an active result; i = inactive; ? = inconclusive; nt = not tested or not shown.
SMILES,FXN GAA850 act,Wnt act,esBAF inh,MITF TRPM1 HTS,C2C12 statin
C[C@@H]1CCCCO[C@H](CN(C)S(=O)(=O)c2cccs2)[C@H](C)CN([C@@H](C)CO)C(=O)c2cc(NC(=O)C3CCCCC3)ccc2O1,nt,nt,i,nt,nt
CCC(=O)N(C)C[C@H]1Oc2ncc(-c3ccccc3C)cc2C(=O)N([C@H](C)CO)C[C@H]1C,nt,nt,i,nt,i
C=CCSc1nc(=O)n2ccccc2n1,i,i,i,i,100.1
C[C@@H]1CCCCO[C@@H](CN(C)Cc2ccccc2)[C@@H](C)CN([C@H](C)CO)C(=O)c2cc(NC(=O)Nc3ccc(C(F)(F)F)cc3)ccc2O1,nt,nt,i,nt,nt
CCN(CC)c1nc(C)nc2c1cnn2CCc1ccccc1,i,nt,80,89,i
COc1ccc(OC)c(S(=O)(=O)N2CCC(C(=O)Nc3ccccc3)CC2)c1,i,i,i,i,91.4
COc1ccc(-c2coc3cc(OC4OC(CO)C(O)C(O)C4O)ccc3c2=O)cc1 (stereo not given),i,41,i,i,i
CCC(=O)Nc1ccc2c(c1)C(=O)N(C)[C@H]1CC[C@@H](CC(=O)N[C@@H](C)c3ccccc3)O[C@H]1CO2,nt,nt,i,nt,i
C[C@@H]1CN([C@@H](C)CO)S(=O)(=O)c2ccc(-c3ccncc3)cc2O[C@H]1CN(C)C(=O)CN(C)C,nt,nt,i,nt,i
Cc1ccc(C(=O)COC(=O)c2cccs2)cc1,i,52.2,nt,i,nt
Cn1c(SCC(=O)c2ccccc2)nnc1-c1cccs1,i,?,67.7,i,i
CN(c1cccc(NC(=O)Nc2cccc(Cl)c2)c1)S(C)(=O)=O,i,i,54,nt,i
c1ccc(CN=C2NN=C(c3ccccc3)CS2)cc1,i,i,46,i,i
CCCNC(=O)[C@@H]1[C@@H](CO)[C@@H]2Cn3c(ccc(C4=CCCC4)c3=O)[C@H]1N2C(=O)CC,nt,nt,i,nt,i
Nc1nnc(SCc2ccc(Cl)cc2)s1,i,i,i,i,i
COc1cccc(-c2nc(-c3ccc4c(c3)NC(=O)CO4)cs2)c1,i,i,nt,105,nt
Cc1ccc(Nc2nc(N)nc(CC#N)n2)cc1,i,nt,69,i,i
COc1ccc(C(=O)NNC(=S)NC(=O)c2ccc(F)cc2)cc1Br,i,i,nt,nt,nt
O=Cc1cccc(OC(=O)/C=C/c2ccco2)c1,i,i,48.2,nt,i
COCC#Cc1cnc2c(c1)C(=O)N([C@H](C)CO)C[C@H](C)[C@@H](CN(C)Cc1ccccc1F)O2,nt,nt,i,nt,i
C=CCn1cccc(C(=O)Nc2ccc(C)c(C)c2)c1=O,i,?,49,i,i
O=C(CCN1CCCCC1)N[C@@H]1CC[C@@H](CCNS(=O)(=O)c2ccc(Cl)cc2)O[C@@H]1CO,nt,nt,i,nt,i
O=C(CN1CCOCC1)NCC[C@@H]1CC[C@H](NC(=O)c2ccc3c(c2)OCO3)[C@@H](CO)O1,nt,nt,i,nt,i
O=C(CNC(=O)c1ccccc1)OCC(=O)N1N=C(c2ccc(Cl)cc2)CC1c1ccco1 (stereo not given),i,41,nt,i,nt
CCCOc1ccc(-c2csc3nc[nH]c(=O)c23)cc1,i,38,?,i,i
SMILES,FXN GAA850 act,Wnt act,esBAF inh,MITF TRPM1 HTS,C2C12 statin
O=C(COC(=O)C1CCN(S(=O)(=O)c2cccc3cccnc23)CC1)c1ccc(F)cc1,i,nt,i,i,96
CCCNC(=O)Nc1ccc2c(c1)OC[C@@H](C)N(C(=O)CC)C[C@@H](C)[C@@H](OC)CN(C)C2=O,nt,nt,i,nt,i
O=C(CCc1ccccc1)Nc1ccc(N2CCCCC2)cc1,i,nt,50,i,i
CC#CC#Cc1cccc(=O)o1,i,i,i,i,97
O=C(Nc1ccccc1)N1C[C@@H]2[C@H](c3ccccc31)[C@@H](CO)N2C(=O)c1cccnc1,nt,nt,i,nt,i
O=C(Nc1ccc(Cl)cc1Cl)c1csc(-c2cccnc2)n1,i,i,64,i,i
O=c1cc(-c2ccsc2)oc2ccc(-c3ccc4cc[nH]c4c3)cc12,i,i,59,115,i
CO[C@H]1CN(C)C(=O)c2cc(NC(=O)C3CCC3)ccc2OC[C@@H](C)N(Cc2nccs2)C[C@H]1C,nt,nt,i,nt,i
Cc1ccc(NC(=O)c2cccc3ccccc23)cc1,i,i,61,nt,i
O=C(NCc1cccc(Cl)c1)c1ccc2c(c1)OCCO2,i,i,i,i,i
COC(=O)c1c(-c2ccc(SC)cc2)sc2ccccc12,i,i,70,i,i
C[C@@H]1CN([C@H](C)CO)C(=O)c2cccc(NC(=O)c3ccc(-c4nccs4)cc3)c2O[C@@H]1CN(C)C(=O)Nc1cccc2ccccc12,nt,nt,i,nt,80
